Screening data: PubChem BioAssay, National Center for Advancing Translational Sciences (NCATS)
ELG1 DNA repair – qHTS screen for small molecules that inhibit ELG1-dependent DNA repair in human embryonic kidney (HEK293T) cells expressing luciferase-tagged ELG1. HEK293T ELG1-luciferase reporter, luminescence, 16 h; DNA damage induced by 5-fluorouridine. 2.3% of 330,000 active. AID 504467, 2011. Potency, µM (highest dose often 46.1 µM), for inactives: at the top dose activity change, negative = inhibition, most hits filed as inhibitors; further: potency means the concentration at half of the fitted maximal effect; nearly all actives have a fitted effect of over 55% in size
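In this reporter screen, reduction of luminescence relative to DMSO vehicle indicated activity. Compounds and 5-fluorouridine were added together to 2,000 cells per well, incubated for 16 hr at 37 °C, then developed with ONE-Glo.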
IL1B secr inh – qHTS for Inhibitors of Inflammasome Signaling: IL-1-beta AlphaLISA Primary Screen; activity change, % at 57.5 µM; 4.7% of 360,000 active; THP-1 LPS/ATP IL-1B secretion, AlphaLISA, 16 h; stronger effect = lower value; AID 743279, 2014; in the data active means activity change below about -50%; inconclusive means mostly about -30% to -49%
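Secreted IL-1B measured by AlphaLISA bead assay after 16 h compound exposure of THP-1 cells; compounds (final up to 57.5 uM) added 1 h before LPS (250 ng/mL) and ATP (1.25 mM) stimulation; lower signal means less secretion.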
HT1080NT lethal – qHTS for induction of synthetic lethality in tumor cells producing 2HG: qHTS for the HT-1080-NT fibrosarcoma cell line | Potency, µM (highest dose often 46.1 µM), without a hit: at the highest dose activity, negative = less viability, usual class: cytotoxic | HT-1080-NT fibrosarcoma viability, CellTiter-Glo ATP luminescence, 48 h | 1.6% of 360,000 active;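 further: NT is the 2HG producing partner of a matched IDH1 knockdown line; potency means the concentration at half of the fitted maximal effect; 0% = DMSO-treated cells and -100% = media-only wells without cells; nearly all actives have a fitted effect of over 55% in size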
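Fibrosarcoma NT cells, 750 per well in 5% FBS RPMI, were exposed to compound for 48 hours. Viability: CellTiter-Glo luminescence.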
DT40 TDP1 no CPT – qHTS for Inhibitors of human tyrosyl-DNA phosphodiesterase 1 (TDP1): qHTS in cells in absence of CPT. Potency, µM (top dose mostly 46.2 µM), for the others: at the highest dose activity change, negative = growth inhibition, hits mostly inhibitors. 15% of 420,000 active. DT40 Tdp1-/- hTDP1 cells, no CPT, ATP luminescence, 48 h; further: potency means the concentration at half of the fitted maximal effect; nearly all actives have a fitted effect of over 55% in size
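Cells were dispensed at 400 per well, compounds added by pin tool, plates incubated ≥48 hr at 37 °C, then CellTiter-Glo added for 30 min at room temperature before luminescence reading. Line: DT40 Tdp1-/- complemented with hTDP1; camptothecin omitted.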
DT40 TDP1 CPT – qHTS for Inhibitors of human tyrosyl-DNA phosphodiesterase 1 (TDP1): qHTS in cells in presence of CPT | Potency, µM (highest dose often 46.2 µM), for the others: at the highest dose activity change, negative = growth inhibition, most hits filed as inhibitors | chicken DT40 Tdp1-/-;hTDP1 cells + 20 nM CPT, ATP luminescence, 48 h | 12% of 420,000 active; further: potency means the concentration at half of the fitted maximal effect; nearly all actives have a fitted effect of over 55% in size
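Cell growth measured by CellTiter-Glo luminescence after a minimum 48 h, 37 C compound exposure with 20 nM CPT in Tdp1-knockout DT40 cells stably expressing hTDP1, seeded 400/well; qHTS titration format.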
HT1080 IDH1KD tx – qHTS for induction of synthetic lethality in tumor cells producing 2HG: qHTS for the HT-1080-IDH1KD cell line. HT-1080 IDH1 knockdown viability, ATP luminescence, 48 h. Potency, µM (top dose mostly 46.1 µM), for the others: at the top dose activity, negative = toxicity, most hits filed as cytotoxic. 2% of 360,000 active. AID 686971, 2013;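 further: potency means the concentration at half of the fitted maximal effect; 0% = DMSO wells and -100% = cell-free medium wells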
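After a 2 h attachment period, IDH1KD HT-1080 cells took pin-transferred compound for 48 h at 37 °C; ATP-based luminescence after 10 min room-temperature reagent incubation reported viability.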
Starred values were filed as active, the others as inactive; ? = inconclusive; . = no result shown; [ ] = remark or other dose. Compounds with a hit are over-represented: about 19% of the library has one in this group of screens. Unless noted, the call rests on the fitted dose curve; in most records, active means well fitted curve in the direction sought with a large enough effect; inconclusive means small, poorly fitted or top-dose-only effect, or another doubt; inactive means no such curve, though single readings can be large; an effect the other way counts as inactive or inconclusive. Unless noted, on the % scale 0 is the no-effect control and ±100 the full control effect.

SMILES	ELG1 DNA repair	IL1B secr inh	HT1080NT lethal	DT40 TDP1 no CPT	DT40 TDP1 CPT	HT1080 IDH1KD tx
Nc1c(Cl)c(Cl)c(Cl)c(Cl)c1Cl	.	.	.	-5%[92.5 µM]	-1%[92.5 µM]	.
C=CCNC(=O)c1ccccc1NC(=O)c1ccc(Cl)c(S(=O)(=O)Nc2cc(C)ccc2C)c1	?	26	?	?	18µM*	?
CCOP(=S)(OCC)SCSc1ccc(Cl)cc1	.	.	.	-7%	-10%	.
CCOC(=O)c1cnc2c(ccc3ccccc32)c1Nc1ccc(C(C)=O)cc1	.	.	.	23µM*	?	.
Cc1cccc2nc(-c3ccccc3)c(-c3ccc(CN4CCC(n5c(=O)[nH]c6ccccc65)CC4)cc3)nc12	.	-51*	?	13µM*	9.2µM*	?
CCS(=O)(=O)Nc1cccc(C(=C2CCCCC2)c2cnc[nH]2)c1	1%	29	0%	21µM*	?	-2%
COc1ccc(C(=O)C2CCCN(Cc3cccc(C)n3)C2)c(OC)c1 (configuration not stated)	?	37	3%	21µM*	?	-20%
COc1cccc(C(=O)NCc2nc(-c3cccc(NC(=O)c4ccoc4C)c3)oc2C)c1	.	.	.	?	11%[9.04 µM]	.
COc1ccccc1CCNC1CCC(C(C)(C)C)CC1 (configuration not stated)	?	-65*	?	21µM*	?	?
CN(CCC(N)CC(=O)NC1C=CC(n2ccc(N)nc2=O)OC1C(=O)O)C(=N)N (configuration not stated)	.	.	.	-20%	?	.
O=[N+]([O-])c1ccc(Cl)cc1	8%	12	?	-7%	9%	14%
Cc1ccccc1Cn1cccc(C(=O)Nc2cc(Cl)ccc2C#N)c1=O	.	.	.	-29%	-4%	.
Cc1ccc(C(C)C)cc1OCC(=O)Nc1nnc(C2CC2)s1	9%	-5	?	?	-5%	?
c1ccc2c(CN3CCCCC3)c[nH]c2c1	?	0	-1%	?	8.2µM*	-4%
CC1Oc2cc3c(-c4c(O)cc(O)c5c(O)c6c(cc45)OC(C)C(C)C6=O)c(O)cc(O)c3c(O)c2C(=O)C1C (configuration not stated)	6.5µM*	?	4.6µM*	0.12µM*	0.016µM*	8.2µM*
O=C(Nc1ccc2c(c1)OCO2)c1cccn(Cc2cccc(F)c2)c1=O	.	.	.	-18%	-13%	.
Cc1ccc(C[n+]2c(-c3ccc(C)cc3)cc(-c3ccc(C)cc3)cc2-c2ccc(C)cc2)cc1	?	-111*	3.3µM*	0.58µM*	0.92µM*	2.6µM*
OC[C@H]1OC(O)C[C@@H](O)[C@@H]1O (some centres not stated)	-3%	9	?	5%	3%	17%
CCOC(=O)c1ccc(NC(=O)c2sc3nc4c(cc3c2N)N2CCC4CC2)cc1	.	.	.	?	-25%	.
NC(=O)[C@@H]1CCCN1C(=O)[C@H](Cc1ccccc1)NC(=O)[C@@H]1CCCN1C(=O)[C@@H](N)Cc1ccc(O)cc1	.	.	.	14%[4.12 µM]	-4%[4.12 µM]	.
Cc1cccc(Cn2cccc(C(=O)Nc3ccc(F)cc3F)c2=O)c1	.	.	.	?	-26%	.
Cc1nnc(NC(=O)c2cccn(Cc3ccccc3F)c2=O)s1	.	.	.	-1%	3%	.
C=CCN1C(=O)/C(=C/c2ccc(Br)s2)C(=O)NC1=S	11%	-99*	-2%	21µM*	?	2%
Cc1ccc(C(=O)N[C@@H](C)CN2C3=NC[C@@H](Cc4ccccc4)N3C[C@H]2Cc2ccc(O)cc2)cc1Br	5%	-20	?	7.3µM*	6.5µM*	?
O=[N+]([O-])c1cnc[nH]1	29%	-6	.	-4%	-9%	.
SMILES	ELG1 DNA repair	IL1B secr inh	HT1080NT lethal	DT40 TDP1 no CPT	DT40 TDP1 CPT	HT1080 IDH1KD tx
Cc1ccc(N2Cc3ccccc3C2=N)cc1[N+](=O)[O-]	4%	10	2%	-6%	8%	1%
COC1C(O)C(OC2CC[C@]3(C=O)C4C(OC(C)=O)C[C@@]5(C)C(C6=CC(=O)OC6)CC[C@]5(O)C4CC[C@]3(O)C2)OC(C)C1OC(C)=O (some centres not stated)	.	.	.	1%	9%	.
COc1ccc(C(CNC(=O)Cc2ccc(Cl)c(Cl)c2)N2CCCCC2)cc1 (configuration not stated)	-5%	-8	-26%	?	?	-3%
COc1ccc2c(c[n+](C)c3c4cc5c(cc4ccc23)OCO5)c1OC	.	.	.	1.3µM*	1.3µM*	.
COc1cc2nc(N(C)C)c(CNCCc3c[nH]c4ccccc34)cc2c(OC)c1OC	.	.	.	-18%	6%[9.04 µM]	.
COC(=O)c1cc2c(cn1)[nH]c1ccccc12	.	.	.	0%	21%	.
COC(=O)CC1Oc2ccc(C)cc2-n2cc(-c3ccc(F)cc3)nc21 (configuration not stated)	.	.	.	9.2µM*	18µM*	.
C[C@]12CC[C@@H](O)CC1=CC(=O)C1C2CC[C@]2(C)C(=O)CCC12 (some centres not stated)	-12%	-14	8%	?	?	9%
CCOC(=O)c1c(C)[nH]c(C)c1S(=O)(=O)NCC(=O)N1CCN(c2cc(Cl)ccc2C)CC1	.	.	.	18µM*	23µM*	.
C[C@H]1CC[C@]2(NC1)O[C@H]1C[C@H]3[C@@H]4CC[C@H]5C[C@@H](O)CC[C@]5(C)[C@H]4CC[C@]3(C)[C@H]1[C@@H]2C	.	.	.	?	-3%	.
CC(C)=CC1C(C(=O)OCN2C(=O)C3=C(CCCC3)C2=O)C1(C)C (configuration not stated)	.	.	.	-23%	-28%	.
Cn1c(=O)oc2cc(NC(=O)CCl)ccc21	?	-80*	?	23µM*	13µM*	?
COc1ccccc1Sc1ccccc1CC(C)N (configuration not stated)	3%	-56*	-18%	18µM*	15µM*	-16%
COC1CC2C=C(C)C=CC=CC(=O)NC(c3ccccc3)CC=CCCC(O)CC(=O)C2=C1O (configuration not stated)	.	-113*	1.8µM*	0.52µM*	0.46µM*	1.6µM*
CC1([N+](=O)[O-])COP(=O)(NC2CC2)OC1 (configuration not stated)	.	1	16%	-12%	4%	19%
COP(N)(=O)SC (configuration not stated)	.	.	.	-3%	0%	.
O=C(O)[C@@H](O)[C@H](O)C(=O)O	.	-11	26%	-4%	-26%	14%
O=C(CNC(=O)c1ccco1)OCN1C(=O)c2ccccc2C1=O	8%	1	16%	?	?	13%
